This note sets out measurements from the supplement of paper PMC4709259.

Structures can show the parent of a compound that is named as a salt. ± gives the standard deviation.

For experiment [1], the system named is Jurkat. Description: mean cell size (FSC-A) relative to DMSO control (fraction of control); higher = larger cells. Particulars: 48 h. Summed up: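 Jurkat cells seeded at 600 cells/µl were incubated 1 h, then exposed for 48h to the Enzo Screen-Well FDA Approved Drug Library v2.0 at 25µM in 0.9% (v/v) final DMSO. Drugs that cut counts below 20% of controls were diluted 10-fold and retested, down to 25nM. Cell count and mean cell size (forward scatter area) were read on an Accuri C6 flow cytometer, relative to solvent-only controls. Plates held 6-12 controls; values are means of 3 biological replicates.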

For experiment [2], the system named is Jurkat. Description: cell count relative to DMSO control (fraction of control); higher = more cells (less growth inhibition). Conditions: 48 h.

`O=c1[nH]c(=O)n([C@H]2C[C@H](O)[C@@H](CO)O2)cc1I` [Idoxuridine] (concentration: 25 µM) yielded a mean cell size with Jurkat [1] of 1.05 ± 0.019. Moreover, the cell count in the experiment on Jurkat [2] amounted to 0.235 ± 0.062.
Consider `Cc1oncc1C(=O)Nc1ccc(C(F)(F)F)cc1` [Leflunomide] (concentration: 25 µM), for which, in the experiment on Jurkat [1], the mean cell size is 1.07 ± 0.025. In the experiment with Jurkat [2], the cell count is 0.606 ± 0.038.
The compound `CC1(C)C[C@@H]1C(=O)N/C(=C\CCCCSC[C@H](N)C(=O)O)C(=O)O` [Cilastatin·Na] (concentration: 25 µM) had a mean cell size in the experiment with Jurkat [1] of 0.942 ± 0.011. This compound returned a cell count with Jurkat [2] of 1.03 ± 0.092.
In turn, `CN(Cc1cnc2nc(N)nc(N)c2n1)c1ccc(C(=O)N[C@@H](CCC(=O)O)C(=O)O)cc1` [Methotrexate] (concentration: 25 nM) came in with a mean cell size in the experiment on Jurkat [1] of 1.16 ± 0.035. This compound also came in with a cell count in the experiment on Jurkat [2] of 0.499 ± 0.093.
For `Cc1cc2c(s1)Nc1ccccc1N=C2N1CCN(C)CC1` [Olanzapine] (concentration: 25 µM), in the experiment on Jurkat [1], the mean cell size was 1.02 ± 0.06. For the same compound, the cell count with Jurkat [2] stood at 0.914 ± 0.1.
In turn, `Clc1ccccc1CN1CCc2sccc2C1` [Ticlopidine·HCl] (concentration: 25 µM) gave a mean cell size in the experiment on Jurkat [1] of 0.922 ± 0.011. For the same compound, the cell count with Jurkat [2] was found to be 0.752 ± 0.017.
In the experiment on Jurkat [1], `C[C@H]1C[C@H]2[C@@H]3CCC4=CC(=O)C=C[C@]4(C)[C@@]3(F)[C@@H](O)C[C@]2(C)[C@@]1(O)C(=O)CO` [Betamethasone] (concentration: 25 µM) showed a mean cell size of 0.914 ± 0.018. The cell count with Jurkat [2] came out at 0.764 ± 0.084.
For `CC1CNc2c(cccc2S(=O)(=O)N[C@@H](CCCNC(=N)N)C(=O)N2CC[C@@H](C)C[C@@H]2C(=O)O)C1` (stereo partly specified) [Argatroban] (concentration: 25 µM) the same measures were 0.938 ± 0.025 and 0.702 ± 0.023.
Compound `Cc1nccn1CC1CCc2c(c3ccccc3n2C)C1=O` (stereo unspecified) [Ondansetron] (concentration: 25 µM) gave a mean cell size in the experiment with Jurkat [1] of 0.97 ± 0.028. Moreover, the cell count with Jurkat [2] worked out at 0.816 ± 0.074.
Compound `COc1ccc2[nH]c([S@@+]([O-])Cc3ncc(C)c(OC)c3C)nc2c1` [Esomeprazole Potassium] (concentration: 25 µM) showed a mean cell size in the experiment with Jurkat [1] of 0.98 ± 0.027. Further, the cell count in the experiment with Jurkat [2] was determined as 0.868 ± 0.081.
In the experiment with Jurkat [1], `C[C@](N)(Cc1ccc(O)c(O)c1)C(=O)O` [Methyldopa Sesquihydrate (L-Α-Methyl-Dopa Sesquihyrate)] (concentration: 25 µM) had a mean cell size of 0.958 ± 0.027. This compound yielded a cell count in the experiment on Jurkat [2] of 0.834 ± 0.052.
`Clc1ccc2c(c1)CCc1cccnc1C2=C1CCNCC1` [Desloratadine] (concentration: 25 µM) returned a mean cell size in the experiment with Jurkat [1] of 1 ± 0.05. In the experiment on Jurkat [2], this compound yielded a cell count of 0.702 ± 0.045.
For `CC[C@H]1OC(=O)[C@H](C)[C@@H](O[C@H]2C[C@@](C)(OC)[C@@H](O)[C@H](C)O2)[C@H](C)[C@@H](O[C@@H]2O[C@H](C)C[C@H](N(C)C)[C@H]2O)[C@](C)(O)C[C@@H](C)C(=O)[C@H](C)[C@@H](O)[C@]1(C)O` [Erythromycin] (concentration: 25 µM) the same measures were 0.97 ± 0.038 and 0.871 ± 0.061.
`C#C[C@]1(O)CC[C@H]2[C@@H]3CCC4=Cc5oncc5C[C@]4(C)[C@H]3CC[C@@]21C` [Danazol] (concentration: 25 µM) gave a mean cell size in the experiment with Jurkat [1] of 0.995 ± 0.026. The cell count in the experiment on Jurkat [2] is 0.92 ± 0.08.
The matching figures for `C[C@H]1c2cccc(O)c2C(O)=C2C(=O)[C@]3(O)C(O)=C(C(N)=O)C(=O)[C@@H](N(C)C)[C@@H]3[C@@H](O)[C@@H]21` [Doxycycline Monohydrate] (concentration: 25 µM): 0.861 ± 0.021 and 0.266 ± 0.051.
For `c1cnc2cc3c(cc2n1)[C@@H]1CNC[C@H]3C1` [Varenicline Tartrate] (concentration: 25 µM) the same measures were 1.02 ± 0.038 and 1.01 ± 0.062.
For `N=C(N)N` [Guanidine·HCl] (concentration: 25 µM) the same measures were 0.94 ± 0.018 and 1.02 ± 0.096.
For `COc1ccc2c(c1)c(CC(=O)O)c(C)n2C(=O)c1ccc(Cl)cc1` [Indomethacin] (concentration: 25 µM), the mean cell size in the experiment on Jurkat [1] stood at 0.971 ± 0.046. The cell count with Jurkat [2] is 0.482 ± 0.087.
On to `N=C(N)NC(=O)c1nc(Cl)c(N)nc1N` [Amiloride·HCl·2H2O] (concentration: 25 µM), for which the mean cell size in the experiment on Jurkat [1] was found to be 0.945 ± 0.055. For the same compound, the cell count with Jurkat [2] turned out to be 0.504 ± 0.045.
In the experiment with Jurkat [1], `CCn1cc(C(=O)O)c(=O)c2cc(F)c(N3CCNCC3)cc21` [Norfloxacin] (concentration: 25 µM) gave a mean cell size of 0.9213 ± 0.0047. For the same compound, the cell count in the experiment on Jurkat [2] was 0.982 ± 0.014.
`CCOC(=O)C1=C(C)NC(C)=C(C(=O)OC)C1c1cccc(Cl)c1Cl` (stereo unspecified) [Felodipine] (concentration: 25 µM): the mean cell size with Jurkat [1] is 0.9169 ± 0.007. In the experiment with Jurkat [2], this compound yielded a cell count of 0.922 ± 0.12.
In the case of `CC(C)(C)NC[C@H](O)COc1nsnc1N1CCOCC1` [(S)-Timolol Maleate] (concentration: 25 µM), the mean cell size in the experiment on Jurkat [1] stood at 0.963 ± 0.034. The cell count in the experiment with Jurkat [2] amounted to 0.967 ± 0.15.
In turn, `CC(C)NCC(O)COc1ccc(COCCOC(C)C)cc1` (stereo unspecified) [Bisoprolol Fumarate] (concentration: 25 µM) yielded a mean cell size in the experiment on Jurkat [1] of 0.964 ± 0.046. The compound also displayed a cell count with Jurkat [2] of 0.732 ± 0.035.
